From PubChem BioAssay (EPA / NIEHS)
“And” between values parts separate entries of the source, which are not always exact repeats. Equal entries are not always repeated. Results filed as inconclusive are left out. Some structures have more than one record in an assay (separate samples or runs), and their calls can disagree. The source made the active and inactive calls. The calls were made as follows, unless noted: active = hit-call score of the fitted dose curve at least 0.9, where 1 is the maximum; inactive = score below 0.9.

Target: human Vitamin D Receptor (VDR), VDR (gene 7421) (UniProt P11473)
Assay: ATG_VDR_TRANS: Attagene TRANS-FACTORIAL HepG2 Assay for human Vitamin D Receptor (VDR) (AID 2283022; active = hit-call score of the fitted dose curve at least 0.9, where 1 is the maximum)
Conditions: not given
Outline: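 Multiplexed TRANS reporter in HepG2; 24 h treatment; reporter mRNA by RT-PCR plus capillary electrophoresis; upregulation scored relative to DMSO.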

human Vitamin D Receptor (VDR), VDR (gene 7421), sequence (P11473 whole entry, looked up): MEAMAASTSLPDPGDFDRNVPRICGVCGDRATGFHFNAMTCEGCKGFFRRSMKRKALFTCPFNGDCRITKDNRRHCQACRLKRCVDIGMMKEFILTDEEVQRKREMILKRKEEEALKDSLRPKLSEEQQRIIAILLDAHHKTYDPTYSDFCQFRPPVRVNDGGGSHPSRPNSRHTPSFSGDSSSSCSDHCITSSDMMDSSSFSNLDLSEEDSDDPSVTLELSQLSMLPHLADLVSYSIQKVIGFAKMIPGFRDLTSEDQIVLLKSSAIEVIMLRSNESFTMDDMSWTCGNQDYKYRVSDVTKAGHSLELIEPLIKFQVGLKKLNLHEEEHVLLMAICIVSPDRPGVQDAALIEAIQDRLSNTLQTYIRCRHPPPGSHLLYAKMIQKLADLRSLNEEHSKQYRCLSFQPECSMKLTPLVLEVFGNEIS

Compound	outcome
Nc1ccc(-c2ccc(N)c(N)c2)cc1N	inactive
CCOP(O)OCC	inactive
O=c1[nH]c(Cl)c(Cl)cc1Cl	inactive
CCC(C)c1cc(C(C)(C)C)cc(-n2nc3ccccc3n2)c1O (centres undefined)	inactive
Nc1c(Cl)c(Cl)c(Cl)c(Cl)c1Cl	inactive
COC(=O)c1ccccc1S(=O)(=O)NC(=O)Nc1nc(C)cc(C)n1	inactive
Nc1cc(Cl)cc(Cl)c1	inactive
[CH3][Sn]([CH3])([Cl])[Cl]	inactive
CCc1cccc(C)c1N(C(=O)CCl)[C@@H](C)COC	inactive
O=S(=O)(c1ccccc1)c1ccccc1	inactive
Clc1ccc(-c2ccccc2)cc1	inactive
CN(C)C(=O)C(c1ccccc1)c1ccccc1	inactive
C=CCc1ccc(OC(=O)Cc2ccccc2)c(OC)c1	inactive
O=P(O)(Oc1ccccc1)Oc1ccccc1	inactive
CC1CCCC1.[C-]#[O+].[C-]#[O+].[C-]#[O+].[Mn]	inactive
CCC(=O)c1ccc(Cl)cc1	inactive
Cc1ccc(N(SC(F)(Cl)Cl)S(=O)(=O)N(C)C)cc1	inactive
CC1(C)CC(=O)CC(C)(C)N1[O]	inactive
SCc1ccco1	inactive
O=CNC(N1CCN(C(NC=O)C(Cl)(Cl)Cl)CC1)C(Cl)(Cl)Cl (centres undefined)	inactive
C[C@]12CCC(=O)C(O)=C1CC[C@@H]1[C@@H]2CC[C@]2(C)C(=O)CC[C@@H]12	inactive
CSc1nc(N=[N+]=[N-])nc(NC(C)C)n1	inactive

Read-out: not listed separately
Assay: BSK_3C_SRB: Viability Assessment in the BioMAP Diversity Plus: 3C Assay (AID 2283023);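 also: fitted both ways against DMSO so a hit may be signal rise or drop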
Conditions: primary human endothelial cells (HUVEC)
Outline: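 Overt cytotoxicity is gauged in parallel confluent HUVEC cultures by SRB total-protein staining at the time of biomarker measurement, 24 h after dosing. Gain or loss of signal is fitted versus DMSO.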

Compound	outcome	AC50
Nc1ccc(-c2ccc(N)c(N)c2)cc1N	inactive	–
O=c1[nH]c(Cl)c(Cl)cc1Cl	inactive	–
O=C(O)CCCc1ccc(N(CCCl)CCCl)cc1	–	20 µM (active)
COC(C)(C)CCC[C@H](C)C/C=C/C(C)=C/C(=O)OC(C)C	–	31.1 µM (active)
O=P1(NCCCl)OCCCN1CCCl (centres undefined)	inactive	–
O=S(=O)(c1ccccc1)c1ccccc1	inactive	–
Clc1ccc(-c2ccccc2)cc1	–	30.9 µM (active)
Oc1cc(Cl)ccc1Cl	inactive	–

Read-out: Matrix Metallopeptidase 1 (MMP1), MMP1 (gene 4312)
Assay: BSK_BE3C_MMP1: BioMAP Diversity Plus: BE3C Assay for Matrix Metallopeptidase 1 (MMP1) Biomarker Activity (AID 2283024)
Conditions: primary human bronchial epithelial cells; actives raise or lower the signal
Outline: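 MMP1 signal, measured by ELISA after a 24 h chemical exposure of human primary bronchial epithelial cells, is analysed with bidirectional fitting using DMSO as negative control.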

Compound	outcome	AC50
Nc1ccc(-c2ccc(N)c(N)c2)cc1N	inactive	–
O=c1[nH]c(Cl)c(Cl)cc1Cl	inactive	–
O=C(O)CCCc1ccc(N(CCCl)CCCl)cc1	inactive	–
COC(C)(C)CCC[C@H](C)C/C=C/C(C)=C/C(=O)OC(C)C	–	20 µM (active)
O=P1(NCCCl)OCCCN1CCCl (centres undefined)	inactive	–
O=S(=O)(c1ccccc1)c1ccccc1	inactive	–
Clc1ccc(-c2ccccc2)cc1	inactive	–
Oc1cc(Cl)ccc1Cl	inactive	–

Read-out: not listed separately
Assay: BSK_3C_Vis: BioMAP Diversity Plus: 3C Assay for Morphology Visualization (AID 2283025);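 also: fitted both ways so gain or loss versus DMSO counts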
Conditions: primary human endothelial cells (HUVEC)
Outline: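 Morphology read by light microscopy serves as a background control for the multiplexed 3C assay in human umbilical vein endothelial cells, taken 24 h after dosing, with DMSO as the negative control and bidirectional curve fitting.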

Compound	outcome	AC50
Nc1ccc(-c2ccc(N)c(N)c2)cc1N	inactive	–
O=c1[nH]c(Cl)c(Cl)cc1Cl	inactive	–
O=C(O)CCCc1ccc(N(CCCl)CCCl)cc1	–	38.9 µM (active) and 38.6 µM (active)
COC(C)(C)CCC[C@H](C)C/C=C/C(C)=C/C(=O)OC(C)C	–	37.4 µM (active)
O=P1(NCCCl)OCCCN1CCCl (centres undefined)	inactive	–
O=S(=O)(c1ccccc1)c1ccccc1	inactive	–
Clc1ccc(-c2ccccc2)cc1	inactive	–
Oc1cc(Cl)ccc1Cl	inactive	–

Read-out: not listed separately
Assay: BSK_4H_SRB: Viability Assessment in the BioMAP Diversity Plus: 4H Assay (AID 2283027);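 also: cells exposed to compound for 24 h before staining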;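 as to AC50: curves fitted both ways versus DMSO so AC50 may be loss or gain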
Conditions: primary human endothelial cells (HUVEC)
Outline: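 Cytotoxicity read-out in primary human endothelial cells: after 24 h compound exposure, cells were TCA-fixed (10%), stained with 0.1% SRB and absorbance taken at 560 nm. Values fitted in both directions relative to DMSO.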

Compound	outcome	AC50
Nc1ccc(-c2ccc(N)c(N)c2)cc1N	inactive	–
O=c1[nH]c(Cl)c(Cl)cc1Cl	inactive	–
O=C(O)CCCc1ccc(N(CCCl)CCCl)cc1	–	20 µM (active)
COC(C)(C)CCC[C@H](C)C/C=C/C(C)=C/C(=O)OC(C)C	–	32.4 µM (active)
O=P1(NCCCl)OCCCN1CCCl (centres undefined)	inactive	–
O=S(=O)(c1ccccc1)c1ccccc1	inactive	–
Clc1ccc(-c2ccccc2)cc1	–	35.3 µM (active)
Oc1cc(Cl)ccc1Cl	inactive	–

Read-out: not listed separately
Assay: BSK_BE3C_SRB: Viability Assessment in the BioMAP Diversity Plus: BE3C Assay (AID 2283028)
Conditions: primary human bronchial epithelial cells
Outline: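 SRB total-protein staining (0.1%, after TCA fixation) of chemically dosed human bronchial epithelial primary cells at 24 h; DMSO serves as the negative control for bidirectional curve fitting.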

Compound	outcome
Nc1ccc(-c2ccc(N)c(N)c2)cc1N	inactive
O=c1[nH]c(Cl)c(Cl)cc1Cl	inactive
O=C(O)CCCc1ccc(N(CCCl)CCCl)cc1	inactive
COC(C)(C)CCC[C@H](C)C/C=C/C(C)=C/C(=O)OC(C)C	inactive
O=P1(NCCCl)OCCCN1CCCl (centres undefined)	inactive
O=S(=O)(c1ccccc1)c1ccccc1	inactive
Clc1ccc(-c2ccccc2)cc1	inactive
Oc1cc(Cl)ccc1Cl	inactive

Read-out: Urokinase-type plasminogen activator receptor (uPAR), PLAUR (gene 5329)
Assay: BSK_4H_uPAR: BioMAP Diversity Plus: 4H Assay for Urokinase-type plasminogen activator receptor (uPAR) Biomarker Activity (AID 2283030)
Conditions: primary human endothelial cells (HUVEC); actives raise or lower the signal
Outline: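 Endpoint derived via bidirectional curve fitting against DMSO baseline; readout was ELISA detection of uPAR on umbilical vein endothelial cells at 24 h post-treatment, with SRB-stained parallel cultures assessing cytotoxicity.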

Compound	outcome	AC50
Nc1ccc(-c2ccc(N)c(N)c2)cc1N	inactive	–
O=c1[nH]c(Cl)c(Cl)cc1Cl	inactive	–
O=C(O)CCCc1ccc(N(CCCl)CCCl)cc1	inactive	0.687 µM (active)
COC(C)(C)CCC[C@H](C)C/C=C/C(C)=C/C(=O)OC(C)C	–	32.6 µM (active)
O=P1(NCCCl)OCCCN1CCCl (centres undefined)	inactive	–
O=S(=O)(c1ccccc1)c1ccccc1	inactive	–
Clc1ccc(-c2ccccc2)cc1	inactive	–
Oc1cc(Cl)ccc1Cl	inactive	–

Read-out: Vascular endothelial growth factor receptor 2 (Homo sapiens) (UniProt P35968)
Assay: BSK_4H_VEGFRII: BioMAP Diversity Plus: 4H Assay for Vascular endothelial growth factor receptor 2 (VEGFR2) Biomarker Activity (AID 2283031);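 as to AC50: cell-surface VEGFR2 protein level quantified by ELISA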
Conditions: primary human endothelial cells (HUVEC); actives raise or lower the signal
Outline: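 In this multiplexed HUVEC system, biomarker ELISA was performed after 24 h chemical exposure. Parallel SRB staining (TCA fixation, 560 nm) tracked cytotoxicity; DMSO served as baseline.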

Compound	outcome	AC50
Nc1ccc(-c2ccc(N)c(N)c2)cc1N	inactive	–
O=c1[nH]c(Cl)c(Cl)cc1Cl	inactive	–
O=C(O)CCCc1ccc(N(CCCl)CCCl)cc1	inactive	–
COC(C)(C)CCC[C@H](C)C/C=C/C(C)=C/C(=O)OC(C)C	–	32 µM (active)
O=P1(NCCCl)OCCCN1CCCl (centres undefined)	inactive	–
O=S(=O)(c1ccccc1)c1ccccc1	inactive	–
Clc1ccc(-c2ccccc2)cc1	inactive	–
Oc1cc(Cl)ccc1Cl	inactive	–
